According to PubChem BioAssay AID504447 (The Scripps Research Institute Molecular Screening Center, 2011):
Entries with a potency or affinity are not part of this list.

target: Peroxisome proliferator-activated receptor gamma (Homo sapiens) (UniProt P37231); assay: PPARg partial agonists, dose response, cell-based, luminescence, assay provider (AID 504447); conditions: cell-based PPARg reporter, luciferase luminescence, partial agonism; series mostly up to 5 µM; fold change activation: at the top concentration
Sequence (P37231 whole entry, looked up): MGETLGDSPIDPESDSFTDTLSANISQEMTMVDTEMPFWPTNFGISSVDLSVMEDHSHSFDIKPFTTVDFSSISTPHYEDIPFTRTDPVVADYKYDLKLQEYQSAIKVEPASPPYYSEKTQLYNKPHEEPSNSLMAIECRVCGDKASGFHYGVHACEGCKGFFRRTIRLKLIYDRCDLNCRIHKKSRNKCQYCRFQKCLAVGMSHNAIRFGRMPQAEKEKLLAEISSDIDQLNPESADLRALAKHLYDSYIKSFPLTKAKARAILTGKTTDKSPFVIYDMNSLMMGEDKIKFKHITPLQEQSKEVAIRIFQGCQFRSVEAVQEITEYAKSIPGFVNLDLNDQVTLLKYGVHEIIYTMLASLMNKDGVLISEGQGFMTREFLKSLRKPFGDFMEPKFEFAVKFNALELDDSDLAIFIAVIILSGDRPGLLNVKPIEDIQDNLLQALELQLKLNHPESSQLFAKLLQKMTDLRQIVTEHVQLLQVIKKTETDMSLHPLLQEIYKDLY

Fold change activation, inactive:
COc1ccc(CN(Cc2ccccn2)C(=O)CN2C(=O)C(C)Oc3ccccc32)cc1 (stereo not given) 1.05 fold, CN(CCNC(=O)C1CCCN(c2ncnc3c2nc2n3CCCCC2)C1)Cc1ccccc1 (stereo not given) 0.92 fold, O=C(CSc1nc(=O)n(CCCN2CCOCC2)c2c1CCC2)Nc1cccc(F)c1 1.04 fold, COc1cc(C2/C(=C(/O)c3ccc(F)cc3)C(=O)C(=O)N2CCCC(=O)O)ccc1O (stereo not given) 0.97 fold, COc1ccc(O)c(C(=O)c2cc(C#N)c(=O)n(-c3ccc(Cl)cc3)c2)c1 1.07 fold, O=C1CC(N2CCN(Cc3ccc4c(c3)OCO4)CC2)C(=O)N1Cc1ccc(N2CCCC2=O)cc1 (stereo not given) 1.06 fold, Cc1ccccc1NC(=O)CC1C(=O)Nc2ccccc2N1CC(=O)N(C)C1CCS(=O)(=O)C1 (stereo not given) 1.14 fold, Cc1cc(N2C(=O)C(O)=C(C(=O)c3cccs3)C2c2cccc(Br)c2)no1 (stereo not given) 1.07 fold, O=C(O)COc1ccccc1/C=C1\SC(=S)N(NC(=O)c2ccccc2O)C1=O 1.01 fold, O=C(COc1coc(CN2CCc3ccccc3C2)cc1=O)Nc1ccc(F)cc1F 1.06 fold, CCOc1cc(C2C(C(=O)OC)=CN(Cc3ccc(Cl)cc3)C=C2C(=O)OC)ccc1O 1.06 fold, CC(Oc1ccc2c(c1)oc(=O)c1ccccc12)C(=O)NC(Cc1c[nH]c2ccc(O)cc12)C(=O)O (stereo not given) 0.99 fold, Cc1c(-n2cc(C(=O)c3cc(F)ccc3O)cc(C#N)c2=O)c(=O)n(-c2ccccc2)n1C 1.05 fold, O=C(c1cccc(N2C(=O)C3C4C=CC(C4)C3C2=O)c1)N1CCN(c2ccccc2Cl)CC1 (stereo not given) 0.9 fold, Cc1cccc(NC(=O)CN2C(=O)/C(=C3\SC(=S)N(CC4CCCO4)C3=O)c3ccccc32)c1 (stereo not given) 1.07 fold
